# Source: ChEMBL document CHEMBL1857833, “Screening and optimization of specific chemical series against human African Trypanosomiasis (HAT)”
# Several values for one entry are separate records, joined by “and”; a condition that tells them apart may be missing. Equal entries are not always repeated. The whole screen tested about 4,400 compounds, of which about 390 (8.9%) showed an effect of 50% or more. The entries come from a sample that favours strong results as a whole.
# Test system: Trypanosoma brucei
# Assay: DNDI: Inhibition of Human African Trypanosomiasis, SBRI 427, in vitro at 2 ug.mL-1
# Assay type: functional
row,Structure (SMILES),% inhibition
1,CCC(C)(C)N/C(=N\O)c1ccc(Oc2cc(C)cc(C)c2)nc1,95%
2,COc1cc(-c2nc(CNCc3cccc4ccccc34)co2)cc(OC)c1OC,0%
3,Clc1ccc(-c2nc(CNCCN3CCOCC3)co2)c(Cl)c1,0%
4,O/N=C(\NCc1ccncc1)c1ccc(Oc2ccc(Cl)cc2)nc1,-11%
5,CCCN(CCC)Cc1coc(-c2ccccc2Cl)n1,16%
6,Cc1ccc(/C(=N/O)N2CCCC2)c(OCc2ccccc2C)n1,10%
7,Cc1ccc(/C(=N/O)NC2CCCCC2)c(Oc2ccc(Cl)cc2)n1,22%
8,Cc1ccc(/C(=N/O)N2C(C)CCC2C)c(OCc2ccccc2C)n1 (stereo unspecified),21%
9,CC(C)c1ccc(Oc2ncccc2/C(=N/O)N(C)Cc2ccco2)cc1,75%
10,COc1ccc(Oc2nc(C)ccc2/C(=N/O)NCCN2CCCC2)cc1,-2%
11,CN(/C(=N\O)c1cccnc1Oc1ccc(-n2cncn2)cc1)C1CCCCC1,14%
12,COc1cc(-c2nc(CNC3CCc4ccccc43)co2)cc(OC)c1OC (stereo unspecified),28%
13,COc1cccc(-c2nc(CNCc3ccccc3C(F)(F)F)co2)c1,20%
14,Cc1cccc(Oc2ccc(/C(=N/O)NC(C)C)cn2)c1,8%
15,O/N=C(/c1ccnc(Oc2ccc(Cl)cc2)c1)N1CCCCC1,23%
16,Cc1ccc(-c2nc(Cn3nc(N)cc3C)co2)cc1,99%
17,COc1cccc(CN/C(=N\O)c2ccnc(Oc3cc(Cl)ccc3Cl)c2)c1,11%
18,Fc1ccc(N2CCN(Cc3coc(-c4ccco4)n3)CC2)cc1,13%
19,COCCN/C(=N\O)c1ccnc(Oc2cc(Cl)ccc2Cl)c1,27%
20,CCc1ccc(Oc2ncccc2/C(=N/O)NCc2ccccc2C)cc1,99%
21,CCOc1ccc(-c2nc(CN(C)CCc3ccc(OC)c(OC)c3)co2)cc1,-3%
22,COc1cc(C)ccc1Oc1ncccc1/C(=N/O)NCc1ccccn1,-7%

row,Structure (SMILES),% inhibition
1,COc1ccccc1CN/C(=N\O)c1ccc(C)nc1Oc1ccc(C)cc1OC,11%
2,CC1CC(C)CN(/C(=N\O)c2cccnc2Oc2c(F)cccc2F)C1 (stereo unspecified),28%
3,CCOC(=O)C1CCCN(Cc2coc(-c3cc(OC)c(OC)c(OC)c3)n2)C1 (stereo unspecified),-16%
4,Cc1ccc(/C(=N/O)NC2CCCC2)c(Oc2ccc3oc4ccccc4c3c2)n1,99%
5,O/N=C(\NCc1ccccc1F)c1cccnc1OCc1cccc(F)c1,29%
6,Cc1ccc(/C(=N/O)N2CCCCC2)c(Oc2ccc(F)cc2)n1,24%
7,CCC(CC)N/C(=N\O)c1cccnc1Oc1ccc(C)c2c1CCC2,99%
8,CSc1ccc(Oc2ncccc2/C(N)=N/O)cc1C,17%
9,COCCCNCc1coc(-c2ccccc2)n1,38%
10,CCc1ccc(Oc2ncccc2/C(N)=N/O)cc1,1%
11,Cc1ccc(Oc2nc(C)ccc2/C(=N/O)NCC2CC2)cc1,74%
12,CCOc1ccc(-c2nc(CNc3ccnn3CC)co2)cc1,-10%
13,CCOc1ccc(-c2nc(CN(C)c3ccccc3)co2)cc1,-8%
14,Cc1cc(C)n(/C(=N\O)c2ccnc(Oc3cc(Cl)ccc3Cl)c2)n1,16%
15,CCOc1cccc(-c2nc(CN3CCCN(C)CC3)co2)c1,2%
16,O/N=C(\NCc1ccncc1)c1ccnc(Oc2ccc(Cl)cc2)c1,20%
17,Cc1ccc(/C(=N/O)N2c3ccccc3CCC2C)c(Oc2cccc(F)c2)n1 (stereo unspecified),34%
18,CCOc1ccc(-c2nc(CN3CCc4cc(OC)c(OC)cc4C3C(C)C)co2)cc1 (stereo unspecified),15%
19,CSc1ccc(Oc2nc(C)ccc2/C(=N/O)NCC(C)C)cc1C,-14%
20,COc1cc(-c2nc(CN3CCCCC3C)co2)cc(OC)c1OC (stereo unspecified),-4%
21,CSc1ccccc1Oc1ncccc1/C(=N/O)NCCN1CCCC1,22%
22,Cc1ccc(Oc2ncccc2/C(=N/O)N2CC=CCC2)c2c1CCC2,14%

row,Structure (SMILES),% inhibition
1,O/N=C(/c1ccnc(Oc2ccc(F)c(Cl)c2)c1)N1CC=CCC1,17%
2,CN(Cc1coc(-c2ccc(C(F)(F)F)cc2)n1)CC1OCCO1,-7%
3,Fc1ccc(-c2nc(CNC3CCN(Cc4ccccc4)CC3)co2)cc1,-17%
4,Cc1ccc([C@@H](C)NCc2coc(-c3cccc4ccccc34)n2)cc1,79%
5,O/N=C(\NCC1CCCO1)c1cccnc1Oc1ccc(-n2cncn2)cc1 (stereo unspecified),24%
6,CCOc1ccc(Oc2cc(/C(=N/O)N3Cc4ccccc4C3)ccn2)cc1,3%
7,COCCN(Cc1coc(-c2ccccc2C)n1)C(C)C,-31%
8,CCCCN(C)Cc1coc(-c2cccc3ccccc23)n1,16%
9,O/N=C(/c1ccc(Oc2ccc(-n3ccnc3)cc2)nc1)N1CC=CC1,16%
10,NCCc1cn(Cc2coc(-c3ccccc3Br)n2)cn1,-5%
11,Cn1nc(C(C)(C)C)cc1NCc1coc(-c2ccccc2Br)n1,-43%
12,COc1cccc(-c2nc(Cn3ccnc3C=O)co2)c1,84%
13,CSc1ccc(Oc2ccc(/C(=N/O)NC3CC(C)CC(C)(C)C3)cn2)cc1 (stereo unspecified),-8%
14,C#CC1(NCc2coc(-c3cccc(F)c3)n2)CCCCC1,18%
15,CSc1ccc(Oc2ccc(/C(=N/O)NCc3ccccc3F)cn2)cc1,95%
16,COCCN/C(=N\O)c1cccnc1Oc1ccc(C)c2c1CCC2,80%
17,Cc1ccc(/C(=N/O)NCc2ccc(C)o2)c(Oc2ccc3oc4ccccc4c3c2)n1,9%
18,Cc1ccc(/C(=N/O)Nc2ccc(C(C)C)cc2)c(Oc2cc(Cl)ccc2Cl)n1,14%
19,Cc1cccc(-c2nc(Cn3ccnc3)co2)c1,15%
20,Cc1ccc(/C(=N/O)N2CCCCC2)c(Oc2ccc(-n3ccnc3)cc2)n1,12%
21,Cc1ccc(CNCc2coc(-c3ccc(C(C)(C)C)cc3)n2)o1,0%
22,CC1CCc2ccccc2N1/C(=N\O)c1cccnc1Oc1ccc(-n2cncn2)cc1 (stereo unspecified),81%

row,Structure (SMILES),% inhibition
1,Cc1ccc(N2CCN(Cc3coc(-c4ccc(OC(F)(F)F)cc4)n3)CC2)cc1C,23%
2,O/N=C(\NC1CCc2ccccc21)c1cccnc1Oc1c(F)cccc1F (stereo unspecified),83%
3,COc1ccc(Oc2nc(C)ccc2/C(=N/O)N2CCC=N2)cc1,8%
4,CSc1ccc(Oc2nc(C)ccc2/C(=N/O)N(C)Cc2ccco2)cc1C,12%
5,O/N=C(\NCc1cccnc1)c1cccnc1Oc1ccccc1,8%
6,CC1CC(C)CN(/C(=N\O)c2ccnc(Oc3ccc(F)c(Cl)c3)c2)C1 (stereo unspecified),16%
7,Cc1ccc(/C(=N/O)NCc2ccccn2)c(Oc2cc(Cl)ccc2Cl)n1,30%
8,Cc1cc(Oc2ccc(/C(=N/O)NC3CCC(C)CC3)cn2)cc(C(C)C)c1 (stereo unspecified),19%
9,CCC(C)(C)N/C(=N\O)c1ccnc(Oc2cccc(F)c2)c1,1%
10,O/N=C(\NC1CCc2ccccc21)c1cccnc1Oc1ccc(-n2cncn2)cc1 (stereo unspecified),31%
11,CC1CC(C)CN(/C(=N\O)c2ccnc(Oc3ccc(Cl)cc3)c2)C1 (stereo unspecified),67%
12,CCC(NCc1coc(-c2ccc(OC)cc2)n1)c1ccccc1 (stereo unspecified),12% and 8%
13,O/N=C(\NC1CCCC1)c1ccnc(Oc2cccc(F)c2)c1,82%
14,CSCCN/C(=N\O)c1ccc(Oc2ccc(Cl)cc2)nc1,-6%
15,C[C@@H]1C(NCc2coc(-c3cccc(F)c3)n2)C[C@H]2C[C@@H]1C2(C)C (stereo partly specified),90%
16,O/N=C(\NC1CCc2ccccc21)c1cccnc1Oc1ccc2ccccc2c1 (stereo unspecified),97%
17,O=[N+]([O-])c1ccc(N2CCN(Cc3coc(-c4cccc(F)c4)n3)CC2)cc1,-6%
18,Cc1cc(C)cc(CN/C(=N\O)c2cccnc2OCc2ccccc2F)c1,83%
19,CN(Cc1ccco1)/C(=N\O)c1cccnc1Oc1ccc2c(c1)CCCC2,-1%
20,Cc1cc(Oc2ccc(/C(=N/O)NCC3CC3)cn2)cc(C(C)C)c1,97%
21,O/N=C(\NCc1cccs1)c1cccnc1Oc1cccc(C(F)(F)F)c1,-12%
22,O/N=C(\Nc1ccccc1)c1cccnc1OCc1ccccc1,77%

row,Structure (SMILES),% inhibition
1,Fc1ccc(N2CCN(Cc3coc(-c4ccc(Cl)cc4Cl)n3)CC2)cc1,14%
2,Cc1cc(C)cc(Oc2ccc(/C(=N/O)N3CCCCC3)cn2)c1,6%
3,CCOc1ccccc1N(Cc1ccccc1)Cc1coc(-c2ccc(O)cc2)n1,-16%
4,CCc1nccn1Cc1coc(-c2ccc(Cl)cc2Cl)n1,22%
5,O/N=C(\NCc1c(F)cccc1F)c1ccc(Oc2cccc3c2CCCC3)nc1,15%
6,Cc1ccc2cccc(Oc3ccc(/C(=N/O)Nc4ccc(C(C)C)cc4)cn3)c2n1,8%
7,CN(/C(=N\O)c1ccnc(Oc2ccc(F)c(F)c2)c1)C1CCCCC1,35%
8,COc1cccc(-c2nc(Cn3ccnc3C)co2)c1,31%
9,Cc1ccc(-c2nc(Cn3cc(C)nc3C)co2)cc1,18%
10,COCCN/C(=N\O)c1cccnc1Oc1c(F)cccc1F,65%
11,COc1ccc(-c2nc(CNC(C)CCCC(C)C)co2)cc1 (stereo unspecified),-10%
12,Clc1ccccc1-c1nc(CN(CCc2ccccc2)Cc2ccccc2)co1,17%
13,COc1ccc(-c2nc(CN3CCc4ccccc4C3)co2)cc1,-8%
14,COc1ccc(Oc2nc(C)ccc2/C(=N/O)NC2CCc3ccccc32)cc1 (stereo unspecified),23%
15,O/N=C(/c1ccnc(Oc2cccc3cnccc23)c1)N1CCN(c2ccccc2)CC1,7%
16,Oc1ccc(-c2nc(CN(Cc3ccccc3)c3ccccc3)co2)cc1,11%
17,Cc1ccccc1-c1nc(CN2CC(C)CC(C)C2)co1 (stereo unspecified),6%
18,CCOc1ccc(Oc2cc(/C(=N/O)NC3CCCC3)ccn2)cc1,53%
